Measured values reported in paper PMC8384837, “Expanding the binding specificity for RNA recognition by a PUF domain”.

Molecular target: PUM1 PUF domain R4-WAV (Homo sapiens, UniProt Q14671 828-1176, N971W;H972A;Q975V)
Experiment: yeast three-hybrid, YBZ-1, SC-Leu-His + 0.5 mM 3-AT, 4 days
Conditions: tags: N-Gal4 AD-HA kept; label: inside an RPR1-promoter hybrid RNA with tandem MS2 sites; ssRNA
Summary of the method: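 Pumilio-1 PUF domain libraries, randomized (NNK) at the three base-contacting residues of each repeat, were co-expressed with matching RNA elements from a centromeric plasmid in strain YBZ-1 (LexA–MS2 coat fusion, HIS3 reporter). Transformants were plated on SC-Leu (input) and SC-Leu-His + 0.5 mM 3-AT (selection) for four days, and repeat regions were PCR-amplified and Illumina-sequenced. The interaction score is the log2 change in variant frequency from input to selection, with pseudocount 1 where absent.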

PUM1 PUF domain R4-WAV, sequence (Q14671 828-1176 N971W/H972A/Q975V): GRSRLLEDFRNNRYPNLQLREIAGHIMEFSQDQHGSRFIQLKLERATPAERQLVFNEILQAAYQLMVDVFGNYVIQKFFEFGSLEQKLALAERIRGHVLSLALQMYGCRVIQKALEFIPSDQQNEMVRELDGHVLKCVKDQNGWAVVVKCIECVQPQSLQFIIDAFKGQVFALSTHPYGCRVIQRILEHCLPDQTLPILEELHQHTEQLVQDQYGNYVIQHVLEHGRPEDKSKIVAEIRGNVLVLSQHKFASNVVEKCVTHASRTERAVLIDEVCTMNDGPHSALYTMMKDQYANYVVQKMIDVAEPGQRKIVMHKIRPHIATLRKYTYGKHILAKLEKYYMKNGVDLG

Sequence	binding signal
GGCUAGAACUAGUGGAUCCCCCGGCGCCCGGCGGCUCGAGCCCGGGUAAGUGUAUAUAGUCUGCAUGCCGCCGGGCGCCAUGCCUGCAGGUCGACUCUAGAAAACAUG	5.71 log2 enrichment (interaction score)
GGCUAGAACUAGUGGAUCCCCCGGCGCCCGGCGGCUCGAGCCCGGGUAAGUGUACAUAGUCUGCAUGCCGCCGGGCGCCAUGCCUGCAGGUCGACUCUAGAAAACAUG	2.23 log2 enrichment (interaction score)
GGCUAGAACUAGUGGAUCCCCCGGCGCCCGGCGGCUCGAGCCCGGGUAAGUGUAAAUAGUCUGCAUGCCGCCGGGCGCCAUGCCUGCAGGUCGACUCUAGAAAACAUG	2.33 log2 enrichment (interaction score)
